Data: PubChem BioAssay (NCATS)
Results filed as inconclusive are left out. Active and inactive are the calls of the source. Calls follow the shape of the dose curve; as a rule, active = well fitted cell-killing curve with a large enough effect; inconclusive = small, poorly fitted or top-dose-only effect, or effect the other way; inactive = flat fitted curve, though single readings scatter.

Tests used:
Assay in all cases: Primary qHTS to identify gynecologic anti-cancer compounds using libraries of approved drugs and bioactive compounds (AID 1345084); also: nearly all actives have a fitted effect of over 55% in size
Settings in all cases: Gynecologic cancer cell panel viability, ATPlite luminescence, 48 h; series mostly up to 57.5 µM
OV90 = test system: OV90
Method in brief: (§1)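 Five-concentration response, 48 h; readout is ATP-driven luciferase luminescence.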

PA-1 = test system: PA-1
Method in brief: as §1

SKOV3 = test system: SKOV3
Method in brief: as §1

Tov-21-G = test system: Tov-21-G
Method in brief: as §1

Tov112D = test system: Tov112D
Method in brief: as §1
% is scaled to controls: 0 for no effect and ±100 for the full control effect.

C/C1=C\CC(C)(C)/C=C/C/C(C(=O)O)=C/CC1
inactive: Potency (OV90) | Potency (PA-1) | Potency (SKOV3) | Potency (Tov-21-G) | Potency (Tov112D)

CC1CC(=O)[C@]2(O)C(C(=O)OCCc3ccc(O)c(O)c3)=CO[C@@H](O[C@@H]3O[C@H](CO)[C@@H](O)[C@H](O)[C@H]3O)[C@H]12 (stereo not given in full)
inactive: Potency (OV90) | Potency (PA-1) | Potency (SKOV3) | Potency (Tov-21-G) | Potency (Tov112D)

CC(C)(C)NS(=O)(=O)c1ccc(-c2ccc3[nH]nc(N)c3c2)cc1
inactive: Potency (OV90) | Potency (PA-1) | Potency (SKOV3) | Potency (Tov-21-G) | Potency (Tov112D)

CC(C)CC(=O)NCCn1cc(C(=O)O)c(=O)cc1C(O)c1ccccc1 (stereo not given)
inactive: Potency (OV90) | Potency (PA-1) | Potency (SKOV3) | Potency (Tov-21-G) | Potency (Tov112D)

CC1OC(O[C@H]2CC[C@@]3(C)C(CC[C@]4(C)C3CC=C3C5CC(C)(C)CC[C@]5(C(=O)OC5OC(CO)C(OC6OCC(OC7OCC(O)C(O)C7O)C(O)C6O)C(O)C5O)CC[C@]34C)C2(C)C)C(O)C(O)C1OC1OC(CO)C(O)C(OC2OC(CO)C(O)C(O)C2O)C1O (stereo not given in full)
inactive: activity change, negative = cytotoxicity (OV90) -14.5% [at 6.55 µM] | activity change, negative = cytotoxicity (PA-1) -1.37% [at 6.55 µM] | activity change, negative = cytotoxicity (SKOV3) 3.95% [at 6.55 µM] | activity change, negative = cytotoxicity (Tov-21-G) -4.11% [at 6.55 µM] | activity change, negative = cytotoxicity (Tov112D) -3.05% [at 6.55 µM]

CC(C)C(NC(=O)c1ccc(O)cc1)C(=O)N1CCCC1C(=O)Nc1c(O)cccc1C(=O)O (stereo not given)
inactive: Potency (OV90) | Potency (PA-1) | Potency (SKOV3) | Potency (Tov-21-G) | Potency (Tov112D)

Cc1ccc([C@@H]2CC=C(C(=O)O)[C@H](c3ccc(C(C)(C)C)cc3)N2S(=O)(=O)c2ccc(C)cc2)cc1
inactive: Potency (OV90) | Potency (PA-1) | Potency (SKOV3) | Potency (Tov-21-G) | Potency (Tov112D)

CC(C)=C1CC2[C@](C)(CC[C@@H](OC(=O)C3(C)OC3C)[C@@]2(C)O)CC1=O (stereo not given in full)
inactive: Potency (OV90) | Potency (PA-1) | Potency (SKOV3) | Potency (Tov-21-G) | Potency (Tov112D)

C=C1CCC2C(C)(C(=O)O)CCCC2(C)C1CC/C(C)=C\CO (stereo not given)
inactive: Potency (OV90) | Potency (PA-1) | Potency (SKOV3) | Potency (Tov-21-G) | Potency (Tov112D)

CC1(C)CC[C@]2(C(=O)O[C@@H]3O[C@H](CO)[C@@H](O)[C@H](O)[C@H]3O)CC[C@]3(C)C(=CCC4[C@@]5(C)C[C@@H](O)[C@H](O)[C@@](C)(CO)C5[C@H](O)C[C@]43C)C2[C@@H]1O (stereo not given in full)
inactive: Potency (OV90) | Potency (PA-1) | Potency (SKOV3) | Potency (Tov-21-G) | Potency (Tov112D)

C[C@@H]1O[C@@H](O[C@H]2[C@@H]3C=CO[C@@H](O[C@@H]4O[C@H](CO)[C@@H](O)[C@H](O)[C@H]4O)[C@@H]3[C@@]3(CO)O[C@@H]23)[C@H](O)[C@H](O)[C@H]1OC(=O)/C=C/c1ccc(O)cc1
inactive: Potency (OV90) | Potency (PA-1) | Potency (SKOV3) | Potency (Tov-21-G) | Potency (Tov112D)

CC(=O)OC(C)(C)/C=C/C(=O)[C@](C)(O)C1[C@H](O)C[C@@]2(C)[C@@H]3CC=C4[C@@H](C[C@H](O[C@@H]5O[C@H](CO)[C@@H](O)[C@H](O)[C@H]5O)C(=O)C4(C)C)[C@]3(C)C(=O)C[C@]12C (stereo not given in full)
inactive: Potency (OV90) | Potency (PA-1) | Potency (SKOV3) | Potency (Tov-21-G) | Potency (Tov112D)

FC(F)(F)Oc1ccc(-c2ccc3nnc(C(F)(F)F)n3c2)cc1
inactive: Potency (OV90) | Potency (PA-1) | Potency (SKOV3) | Potency (Tov-21-G) | Potency (Tov112D)

CC(CCO)CCC1C2(C)CCCC(C)(C)C2CC[C@@]1(C)O (stereo not given in full)
inactive: Potency (OV90) | Potency (PA-1) | Potency (SKOV3) | Potency (Tov-21-G) | Potency (Tov112D)

C=C1CCC2C(C)(C(=O)OC)CCCC2(C)C1CCC1=CCOC1=O (stereo not given)
inactive: Potency (OV90) | Potency (PA-1) | Potency (SKOV3) | Potency (Tov-21-G) | Potency (Tov112D)

C[C@]12CC[C@@H]3c4ccc(O)cc4CC[C@H]3[C@@H]1C[C@@H](O[C@@H]1O[C@H](C(=O)O)[C@@H](O)[C@H](O)[C@H]1O)[C@@H]2O
inactive: Potency (OV90) | Potency (PA-1) | Potency (SKOV3) | Potency (Tov-21-G) | Potency (Tov112D)

OC[C@H]1O[C@@H](OCCc2ccccc2)[C@H](O[C@@H]2OC[C@@H](O)[C@H](O)[C@H]2O)[C@@H](O)[C@@H]1O
inactive: Potency (OV90) | Potency (PA-1) | Potency (SKOV3) | Potency (Tov-21-G) | Potency (Tov112D)

COC(=O)[C@]1(C)CCC[C@@]2(C)C(=O)CC[C@H]3C(=O)C=C(CC[C@@H]21)C3O (stereo not given in full)
inactive: Potency (OV90) | Potency (PA-1) | Potency (SKOV3) | Potency (Tov-21-G) | Potency (Tov112D)

CC1=C2C(=O)C=C(CO)C2C2OC(=O)C(CS(=O)(=O)O)C2C(OC(=O)Cc2ccc(O)cc2)C1 (stereo not given)
inactive: Potency (OV90) | Potency (PA-1) | Potency (SKOV3) | Potency (Tov-21-G) | Potency (Tov112D)

CC(C)=CCc1c(O)cc2oc3cc(C)cc(O)c3c2c1C
inactive: Potency (OV90) | Potency (PA-1) | Potency (SKOV3) | Potency (Tov-21-G) | Potency (Tov112D)
